Assay results from PubChem BioAssay.
A number with no mark means an inactive call. For part of these data: Entries with a potency or affinity are not part of this list. Active and inactive are the calls of the source. Unless noted, no rule for the calls is given here.

Assays:
[1] = antimalarial activity against Dd2 strain (AID 2302;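 active = growth inhibition above 50% at the single 2 µM test dose, taken to imply half-maximal potency below 2 µM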;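 also: 0% = DMSO untreated growth and 100% = chloroquine plus artemisinin killed control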); details: P. falciparum Dd2 in RBCs, LDH growth readout, 72 h; at 2 µM; stronger effect = higher value
[2] = HepG2 cytotoxicity, primary screen, cytotoxicity control for P. falciparum antimalarial project, cell-based, ATP luminescence (AID 2303;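 active = inhibition above 50%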;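 also: 0% = DMSO wells and 100% = digitonin-killed cells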); details: HepG2 viability, 24-48 h, at 10 µM, stronger effect = higher value
[3] = molecular target: L-lactate dehydrogenase (Plasmodium falciparum (isolate CDC / Honduras)) (UniProt Q27743); assay: PfLDH activity inhibition – cell lysate, 3D7 strain, counter-screen for P. falciparum growth inhibition project (AID 2304);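 also: 0% = vehicle and 100% = reference inhibitor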; details: P. falciparum 3D7 crude extract, LDH APAD/NBT absorbance; at 2 µM; stronger effect = higher value
Sequence of L-lactate dehydrogenase (Plasmodium falciparum (isolate CDC / Honduras)) (Q27743 whole entry, looked up): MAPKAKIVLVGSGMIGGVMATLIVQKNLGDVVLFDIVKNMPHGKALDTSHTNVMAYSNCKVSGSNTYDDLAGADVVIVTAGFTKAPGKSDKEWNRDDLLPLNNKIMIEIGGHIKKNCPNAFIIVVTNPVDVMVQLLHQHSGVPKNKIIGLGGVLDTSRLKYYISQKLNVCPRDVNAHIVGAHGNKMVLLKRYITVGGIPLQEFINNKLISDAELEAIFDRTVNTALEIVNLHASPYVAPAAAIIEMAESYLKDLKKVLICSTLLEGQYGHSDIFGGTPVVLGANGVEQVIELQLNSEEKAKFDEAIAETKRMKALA

[4] = inhibition of 3D7 malaria parasite growth – strain 3D7 (AID 2306);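 also: 0% = DMSO wells and 100% = chloroquine plus artemisinin control wells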; details: P. falciparum 3D7 erythrocytic growth, LDH absorbance, 72 h; at 2 µM; stronger effect = higher value
[5] = molecular target: Calcium-dependent protein kinase 1 (Plasmodium falciparum (isolate 3D7)) (UniProt P62344); assay: PfCDPK1 kinase inhibitors, biochemical, TCAMS library (AID 1159585; cut-off not given, nearly all actives have IC50 up to about 0.98 µM;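 also: inhibitors leave more ATP so luminescence rises with inhibition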); details: recombinant PfCDPK1, Kinase-Glo ATP depletion luminescence
Sequence of Calcium-dependent protein kinase 1 (Plasmodium falciparum (isolate 3D7)) (P62344 whole entry, looked up): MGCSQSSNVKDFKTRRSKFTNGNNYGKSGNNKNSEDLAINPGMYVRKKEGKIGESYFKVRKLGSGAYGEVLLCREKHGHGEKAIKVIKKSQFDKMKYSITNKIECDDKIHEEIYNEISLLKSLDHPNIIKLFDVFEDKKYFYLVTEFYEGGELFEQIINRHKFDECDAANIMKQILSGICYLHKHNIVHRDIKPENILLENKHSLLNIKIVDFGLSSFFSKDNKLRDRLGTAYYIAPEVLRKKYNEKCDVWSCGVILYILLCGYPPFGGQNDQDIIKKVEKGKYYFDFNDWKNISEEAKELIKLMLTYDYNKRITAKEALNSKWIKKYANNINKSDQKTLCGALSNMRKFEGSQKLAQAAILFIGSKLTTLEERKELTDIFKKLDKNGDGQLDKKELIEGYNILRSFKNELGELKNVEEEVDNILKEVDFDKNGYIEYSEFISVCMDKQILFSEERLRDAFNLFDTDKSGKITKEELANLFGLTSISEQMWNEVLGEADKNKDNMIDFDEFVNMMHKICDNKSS

[6] = molecular target: Plasmodium falciparum protein kinase 6 (PK6, PF3D7_1337100) (UniProt Q8IDW1); assay: PfPK6 kinase inhibitors, biochemical, TCAMS library (AID 1159586); details: recombinant PfPK6, Kinase-Glo ATP depletion luminescence
Sequence of Plasmodium falciparum protein kinase 6 (PK6, PF3D7_1337100) (Q8IDW1 1-305): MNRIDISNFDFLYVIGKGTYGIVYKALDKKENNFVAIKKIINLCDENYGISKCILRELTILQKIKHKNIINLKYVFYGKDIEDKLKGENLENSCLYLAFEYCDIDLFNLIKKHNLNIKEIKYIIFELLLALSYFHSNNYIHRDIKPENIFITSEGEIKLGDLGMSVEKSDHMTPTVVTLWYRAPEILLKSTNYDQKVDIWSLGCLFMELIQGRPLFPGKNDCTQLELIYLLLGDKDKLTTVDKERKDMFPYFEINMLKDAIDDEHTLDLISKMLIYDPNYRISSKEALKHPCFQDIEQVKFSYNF

[7] = molecular target: Protein kinase 7 (PK7), Plasmodium falciparum 3D7 (PF3D7_0213400) (UniProt Q7YTF7); assay: inhibition of Plasmodium PK7 catalytic activity – biochemical, TCAMS antimalarial set, Kinase-Glo luminescence (AID 1159587); details: recombinant PfPK7, Kinase-Glo ATP depletion luminescence
Sequence of Protein kinase 7 (PK7), Plasmodium falciparum 3D7 (PF3D7_0213400) (Q7YTF7 1-343): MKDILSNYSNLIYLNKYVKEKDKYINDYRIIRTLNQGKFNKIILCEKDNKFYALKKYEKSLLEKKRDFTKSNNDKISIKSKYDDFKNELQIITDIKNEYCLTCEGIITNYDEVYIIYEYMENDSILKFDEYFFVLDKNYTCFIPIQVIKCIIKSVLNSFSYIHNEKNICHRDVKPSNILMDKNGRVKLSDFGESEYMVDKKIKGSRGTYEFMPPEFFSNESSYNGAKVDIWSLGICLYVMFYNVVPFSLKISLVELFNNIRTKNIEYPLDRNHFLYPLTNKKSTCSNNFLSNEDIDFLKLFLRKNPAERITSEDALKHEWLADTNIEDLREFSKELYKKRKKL

[8] = molecular target: Calcium-dependent protein kinase 4 (Plasmodium falciparum (isolate 3D7)) (UniProt Q8IBS5); assay: PfCDPK4 kinase inhibitors, biochemical, TCAMS library (AID 1159588; cut-off not given, nearly all actives have IC50 up to about 0.91 µM); details: recombinant PfCDPK4, Kinase-Glo ATP depletion luminescence
Sequence of Calcium-dependent protein kinase 4 (Plasmodium falciparum (isolate 3D7)) (Q8IBS5 whole entry, looked up): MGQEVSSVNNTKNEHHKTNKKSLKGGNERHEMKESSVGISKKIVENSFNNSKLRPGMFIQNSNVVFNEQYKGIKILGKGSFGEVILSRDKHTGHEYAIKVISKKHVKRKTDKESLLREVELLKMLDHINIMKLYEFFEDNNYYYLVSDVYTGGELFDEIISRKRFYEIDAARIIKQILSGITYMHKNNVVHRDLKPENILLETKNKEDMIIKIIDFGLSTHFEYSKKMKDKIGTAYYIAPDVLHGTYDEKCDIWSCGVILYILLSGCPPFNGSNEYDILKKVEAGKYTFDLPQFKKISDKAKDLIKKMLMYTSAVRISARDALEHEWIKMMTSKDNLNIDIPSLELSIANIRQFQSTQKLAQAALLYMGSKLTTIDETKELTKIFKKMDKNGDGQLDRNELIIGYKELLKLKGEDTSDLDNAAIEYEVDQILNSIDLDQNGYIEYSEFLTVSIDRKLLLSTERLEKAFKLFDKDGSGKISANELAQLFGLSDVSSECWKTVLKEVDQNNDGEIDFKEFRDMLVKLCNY

Row | SMILES | growth inhibition [1] | inhibition [2] | inhibition [3] | growth inhibition [4] | outcome [5] | outcome [6] | outcome [7] | outcome [8]
1 | Nc1cccc(CNCc2ccc(-c3ccc(-c4nc5ccc(C(F)(F)F)cc5[nH]4)s3)cc2)c1 | 98% (active) | 28% | -2% | 102% (active) | inactive | inactive | inactive | inactive
2 | O=C(Nc1ccc(Cl)cc1)N(CC1C[C@H]2CC[C@@H](C1)N2Cc1ccc(C(F)(F)F)cc1)c1ccc(N2CCOCC2)c(F)c1 (some centres not stated) | 36% | 31% | 0% | 85% (active) | inactive | inactive | inactive | inactive
3 | Cc1sc(CNCCCNc2cc(=O)c3ccccc3[nH]2)c(C(F)(F)F)c1C | 70% (active) | -12% | 1% | 99% (active) | inactive | inactive | inactive | inactive
4 | O=C(Nc1cccc(CN2CCCN(Cc3ccsc3)CC2)c1)c1cc2ccccc2s1 | 29% | 25% | 5% | 96% (active) | inactive | inactive | inactive | inactive
5 | Cc1ccc2c(c1)C1(CC(=O)N(CCc3scnc3C)C1=O)C(=O)N2Cc1ccccc1 (configuration not stated) | 73% (active) | -5% | 2% | 83% (active) | inactive | inactive | inactive | inactive
6 | c1ccc(CCNCc2cccc(-c3ccc(CNc4ccc5ncccc5c4)cc3)c2)cc1 | 27% | 43% | -2% | 93% (active) | inactive | inactive | inactive | inactive
7 | Cn1ccnc1Sc1ncccc1[N+](=O)[O-] | 2% | 0% | -3% | 96% (active) | inactive | inactive | inactive | inactive
8 | N#Cc1cccc(NC(=O)Nc2cccc(OC3CCN(Cc4ccccc4)CC3)c2)c1 | 48% | 5% | 1% | 100% (active) | inactive | inactive | inactive | inactive
9 | COc1ccc2nccc([C@@H](O)CN3CCC(NCc4cc5ccccc5s4)CC3)c2c1 | 53% (active) | 8% | 3% | 97% (active) | inactive | inactive | inactive | inactive
10 | Cc1nc(-c2nc(N3CCOCC3)ncc2-c2ccsc2)sc1C | 75% (active) | 5% | -7% | 89% (active) | inactive | inactive | inactive | inactive
11 | CN1CCC(Oc2cc(NC(=O)Nc3ccc(-c4ccncc4)c(Cl)c3)ccc2Cl)CC1 | 100% (active) | 23% | -5% | 99% (active) | inactive | inactive | inactive | inactive
12 | CSC1=NC(=Nc2c(C)cccc2C)C2(CCCCC2)N1c1ccccc1Cl | 57% (active) | 22% | -6% | 95% (active) | inactive | inactive | inactive | inactive
13 | Clc1cccc(-c2nc(Nc3ccnc(-c4ccc(CN5CCOCC5)cc4)c3)c3ccccc3n2)c1 | 65% (active) | 8% | -4% | 100% (active) | inactive | inactive | inactive | inactive
14 | COc1ccc(NC(=O)/C=C/c2ccccc2Cl)cc1OCCN1CCC(c2nc3ccccc3[nH]2)CC1 | 16% | 35% | -6% | 92% (active) | inactive | inactive | inactive | inactive
15 | CCCc1ccc(NC(=O)c2ccc(CN3CCCN(Cc4ccc(OC)cc4)CC3)cc2)cc1 | -4% | 47% | 0% | 81% (active) | inactive | inactive | inactive | inactive
16 | Cc1[nH]c(C)c(-c2ccc(OCc3cccc(C(F)(F)F)c3)nc2)c(=O)c1Br | 97% (active) | 37% | -2% | 99% (active) | inactive | inactive | inactive | inactive
17 | Cc1cc(N2CCC(N(C)C)C2)nc(Nc2ccc(Cl)cc2)n1 (configuration not stated) | 17% | 11% | 2% | 99% (active) | inactive | inactive | inactive | inactive
18 | N#Cc1cccc(NC(=O)Nc2cccc(-c3cccc(-c4nc5ccc(F)cc5[nH]4)c3)c2)c1 | 66% (active) | 60% (active) | 0% | 102% (active) | inactive | inactive | inactive | inactive
19 | CN1CCN(CCCN(Cc2cccc(-c3cccc(CNC4CCCC4)c3)c2)C(=O)CCC2CCCC2)CC1 | 96% (active) | 35% | -3% | 100% (active) | inactive | inactive | inactive | inactive
20 | c1ccc2[nH]c(-c3ccc(-c4ccc(CN5CCC(N6CCCCC6)CC5)cc4)s3)nc2c1 | 100% (active) | 26% | -5% | 99% (active) | inactive | inactive | inactive | inactive

Row | SMILES | growth inhibition [1] | inhibition [2] | inhibition [3] | growth inhibition [4] | outcome [5] | outcome [6] | outcome [7] | outcome [8]
21 | CCCN(CCC)CC(O)COc1ccccc1C(=O)Nc1ccccc1 (configuration not stated) | 95% (active) | 6% | -2% | 92% (active) | inactive | inactive | inactive | inactive
22 | CCN(CC)CCNc1c2ccc(Cl)cc2nc2ccc(OC)nc12 | 99% (active) | 20% | 2% | 100% (active) | inactive | inactive | inactive | inactive
23 | Cc1cccc(CNc2nc(C)cc(N[C@@H](Cc3ccccc3)C(=O)NC3CCCC3)n2)c1 | 97% (active) | 51% (active) | -3% | 100% (active) | inactive | inactive | inactive | inactive
24 | NC(N)=NN=Cc1ccc2c(ccc3ccccc32)c1 | 68% (active) | 9% | 6% | 100% (active) | inactive | inactive | inactive | inactive
25 | Nc1ncnc2c1ncn2C(CO)Cc1ccc(O)cc1 (configuration not stated) | 0% | -5% | -2% | 93% (active) | inactive | inactive | inactive | inactive
26 | CC(C)C(=O)NC(c1cccs1)c1cc(Cl)c2cccnc2c1O (configuration not stated) | 91% (active) | 23% | -2% | 91% (active) | inactive | inactive | inactive | inactive
27 | Oc1ccc2[nH]c(-c3cccc(F)c3)nc2c1CN1CCC(O)(c2ccccc2)CC1 | 72% (active) | 21% | -1% | 97% (active) | inactive | inactive | inactive | inactive
28 | CN(C)CCC1CCCc2ccc(NC(=O)Nc3ccc(-c4ccncc4)c4ccccc34)cc21 (configuration not stated) | 27% | 34% | 6% | 89% (active) | inactive | inactive | inactive | inactive
29 | CCCCCCN(CCCCCC)CC(O)c1c(OC)ccc2ccccc12 (configuration not stated) | 100% (active) | 18% | -1% | 101% (active) | inactive | inactive | inactive | inactive
30 | COCCNC(=O)C1CCN(C(c2ccc(Cl)cc2)c2ccc(Cl)cc2)CC1 | 73% (active) | 3% | -3% | 86% (active) | inactive | inactive | inactive | inactive
31 | O=c1c2ccccc2[nH]c2cc(Cl)ccc12 | 86% (active) | 24% | 1% | 95% (active) | inactive | inactive | inactive | inactive
32 | Cc1cc(N(C)C)nc(Nc2ccc(NS(=O)(=O)c3ccccc3)cc2)n1 | 11% | -3% | -1% | 92% (active) | inactive | inactive | inactive | inactive
33 | Cc1c(C)n(C2CCCC2)c2ncnc(OC3CCN(CC(=O)NCC4CC4)CC3)c12 | 89% (active) | 20% | 1% | 89% (active) | inactive | inactive | inactive | inactive
34 | Cc1cccc(C)c1OC(=O)CSc1nnc(-c2ccccc2O)o1 | -2% | 11% | 0% | 97% (active) | inactive | inactive | inactive | inactive
35 | Cc1nc(-c2cccc3c(NC(=O)N4CCc5cc6nccc(N7CCN(C)CC7)c6cc54)cccc23)no1 | 97% (active) | 45% | 2% | 100% (active) | inactive | inactive | inactive | inactive
36 | Cc1cccc(Oc2cccc3[nH]nc(N)c23)c1 | -3% | 6% | -2% | 85% (active) | inactive | inactive | inactive | inactive
37 | Cc1cccc2[nH]c(-c3ccc(-c4ccc(NC(=O)C5CCN(C)CC5)cc4)cc3)nc12 | 92% (active) | 28% | 1% | 100% (active) | inactive | inactive | inactive | inactive
38 | COc1ccc2nccc([C@@H](O)CN3CCC(CO)(NCc4cc5ccccc5o4)CC3)c2c1 | 7% | 12% | -1% | 85% (active) | inactive | inactive | inactive | inactive
39 | CN1CCC(N(Cc2ccc(-c3ccc(C(F)(F)F)cc3)cc2)C(=O)Cn2c(SCc3cccc(F)c3F)cc(=O)c3c2CCC3)CC1 | 83% (active) | 50% (active) | 1% | 89% (active) | inactive | inactive | inactive | inactive
